CHO-K1 Ca antag – counter-screen for M1 antagonists: effect in parental CHO-K1 cells | AID 602250 | ATP-induced calcium, Fluo-8 fluorescence | 360,000 compounds, 0.6% hits | inhibition, % at 3 µM;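 active = inhibition above a per-plate cutoff, the plate's mean sample inhibition plus 3 SD, cut at about 24% in these data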;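 also: 0% = DMSO plus EC80 ATP and 100% = DMSO alone without ATP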
NTR1 ag – agonists of human neurotensin receptor NTR1; P30989; NTR1-U2OS beta-arrestin-GFP spot imaging, agonist mode; activation, % at 20 µM; 330,000 compounds, 0.17% hits;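 active = activation at or above 40% of the spot to cytoplasm intensity ratio, with at least 20 cells analyzed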;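 also: 0% = DMSO without peptide and 100% = 100 nM NTR1 peptide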
Target sequence (P30989 whole entry, looked up): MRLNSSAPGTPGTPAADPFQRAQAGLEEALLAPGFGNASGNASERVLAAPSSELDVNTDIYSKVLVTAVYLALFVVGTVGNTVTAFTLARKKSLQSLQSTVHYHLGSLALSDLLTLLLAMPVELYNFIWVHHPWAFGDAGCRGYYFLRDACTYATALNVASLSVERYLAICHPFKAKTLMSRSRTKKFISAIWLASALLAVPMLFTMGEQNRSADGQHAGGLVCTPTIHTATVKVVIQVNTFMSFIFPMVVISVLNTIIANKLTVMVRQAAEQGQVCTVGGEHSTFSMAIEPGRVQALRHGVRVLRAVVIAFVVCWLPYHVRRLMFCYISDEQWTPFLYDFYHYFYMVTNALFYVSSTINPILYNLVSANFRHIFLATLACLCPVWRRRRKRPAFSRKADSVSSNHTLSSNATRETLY
TMEM16A inh – blocks the mouse calcium-activated chloride channel TMEM16A | HEK293 TMEM16A/YFP iodide influx fluorescence, ionomycin | 310,000 compounds, 1.2% hits | normalized B-score (activity score, 25-100; higher = stronger inhibition) at 10 µM | Q8BHY3;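 active = ratio plate-corrected score three or more library SD toward inhibition, starting fluorescence score within five deviations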;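 also: score derived from kinetic fluorescence span divided by baseline fluorescence per well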
TMEM16A act – activates or potentiates the mouse TMEM16A chloride channel; 340,000 compounds, 0.3% hits; Q8BHY3; HEK293 TMEM16A/YFP-H148Q/I152L, iodide quench fluorescence; hits give low values; B-score at 10 µM;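 active = fluorescence-ratio B-score plate-corrected deviation score at least 3 library SD below zero, with starting fluorescence score within 5 deviations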;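 also: channel opened by trigger with iodide after compound preincubation; score built on the fluorescence ratio of max minus min over baseline; more negative score means more quench and so TMEM16A activation or potentiation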
CHO-K1 Ca ag – counter-screen for M1 agonists: effect in parental CHO-K1 cells | Fluo-8 calcium fluorescence; scaled to maximal ATP response, vehicle zero | activation, % at 3 µM | 360,000 compounds, 0.48% hits; in the data active = activation above about 15%;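 also: untransfected CHO-K1 host cells lacking M1 receptor as counterscreen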
M1 PAM parental – counter-screen for M1 PAMs: effect in parental CHO-K1 cells. 360,000 compounds, 0.02% hits. activation, % at 3 µM. AID 602247. ATP EC20, Fluo-8 calcium fluorescence; 0% at ATP EC20, 100% at ATP max;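 active = activation above the run cutoff, the mean activation of all test compounds plus 3 SD, cut at about 40% in these data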;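 also: peak over basal fluorescence ratio in a 140 s read after ATP addition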
TMEM16A reconf – reconfirmed blocker of mouse TMEM16A calcium-activated chloride channel; shares compounds with TMEM16A inh; HEK293 TMEM16A/YFP-H148Q, iodide quench fluorescence; ionomycin added to raise cell calcium; inhibition, % at 10 µM; 2,300 compounds, 39% hits;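 active = mean duplicate percent inhibition, scaled so buffer wells are 0 and the reference blocker 100, over three buffer SD above buffer mean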
HEK293 Ca mobil – counter-screen for TMEM16A inhibitors: effect on calcium mobilization; shares compounds with TMEM16A inh; TMEM16A/YFP HEK293, Fluo4 calcium mobilization; calcium response (% of ionomycin), % at 10 µM; 2,300 compounds, 2% hits; AID 652231;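 active = duplicate-averaged calcium signal over 20% of the ionomycin maximum, relative to buffer baseline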;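 also: each well's signal is peak minus trough fluorescence divided by its pre-addition baseline; 0% = buffer wells and 100% = ionomycin wells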
Parental YFP cnt – parental YFP-HEK293 iodide quench counter-screen activity | shares compounds with TMEM16A inh | AID 652233 | ionomycin | 2,300 tested, under 10 active | YFP ratio F(max-min)/F0 at 10 µM;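 active = yellow fluorescent protein signal ratio exceeding the buffer control mean by over 5 SD of those controls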;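 also: ratio is mean of duplicate wells from kinetic YFP trace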
ClC-1 inh – blocks the rat ClC-1 voltage-dependent chloride channel. CHO ClC-1-YFP, iodide influx fluorescence quench; iodide control reads 0, buffer control 100. AID 652236. shares compounds with TMEM16A inh. 2,300 tested, under 10 active. ratio percent, % at 10 µM;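 active = duplicate-mean ratio percent above the mean of iodide-only control wells, which defines zero, plus 5 of their SD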;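 also: higher percent means stronger block of ClC-1 iodide influx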
Active calls of the source: *; i = inactive; nt = no result given. Rows were chosen to be rich in hits. Some 2.2% of all compounds tested hit in one or more screens of this group.

SMILES	CHO-K1 Ca antag	NTR1 ag	TMEM16A inh	TMEM16A act	CHO-K1 Ca ag	M1 PAM parental	TMEM16A reconf	HEK293 Ca mobil	Parental YFP cnt	ClC-1 inh
CCOC(=O)c1[nH]c2ccc(OC)cc2c1NC(=O)CN1CCSCC1	6	-2	100*	i	0	10	i	i	-0.94	3
OCCCNc1ncnc2c1ncn2[C@H]1CN(Cc2ccc(-c3ccccc3)cc2)C[C@@H](CO)O1	-8	nt	nt	nt	5	14	nt	nt	nt	nt
CN(C(=O)c1ccc(S(=O)(=O)c2cccc(Cl)c2)c([N+](=O)[O-])c1)C1CCCCC1	16	6	25*	i	8	0	i	i	-1.1	-10
CC(Oc1cccc(Cl)c1)C(=O)Nc1ccc(N2CCOCC2)cc1N1CCOCC1 (stereo not given)	-4	3	25*	i	1	-4	i	i	-1	-8
CCOC(=O)c1ccc(NC(=O)CSc2nc(SC)ns2)cc1	-3	2	100*	i	6	13	26%*	i	-1.1	-18
Cc1nnc(SCc2cnc(-c3ccc(C(C)C)cc3)s2)n1C	-24	3	100*	i	1	20	24%*	i	-0.93	4
O=C(Nc1ccc(Cl)c(Cl)c1)Nc1ccccc1O	25*	13	100*	i	13	-9	22%*	i	-1.1	-20
Fc1ccc(-c2csc(N3CCC(c4ccccc4)C3)n2)cc1 (stereo not given)	-3	0	100*	i	0	9	i	i	-0.87	-10
Cc1cc(=O)oc2cc(OCC(=O)OCC(=O)N(C)C3CCS(=O)(=O)C3)ccc12 (stereo not given)	-10	0	i	i	1	12	i	i	-1.1	-22
Cc1[nH]c2ccccc2c1C(=O)COC(=O)C1CC(O)CN1S(=O)(=O)c1ccc(Cl)cc1 (stereo not given)	-9	6	nt	i	1	8	nt	nt	nt	nt
Fc1ccc(CCNC(=S)Nc2ccc(F)c(Cl)c2)cc1	25*	16	100*	-4.7*	15	-2	37%*	i	-1.1	-14
CCCCSc1ccc2nc(-c3ccc(C#N)cc3)cn2c1	-6	7	100*	i	2	0	16%*	i	-1.2	-8
CCOC(=O)c1c(C)[nH]c(C(=O)OC/C(O)=C(\C#N)c2nc3ccccc3[nH]2)c1C	-1	1	100*	-7.5*	1	-1	i	i	-0.93	0
CC1(C)NC(=O)N(CN2C(=O)NC(C)(C)C2=O)C1=O	-12	0	i	i	0	9	i	i	-1.1	2
CC(C)(C)n1nnnc1CN1C2CCC1CC(NC(=O)Nc1ccccc1)C2 (stereo not given)	-7	-2	i	i	1	0	nt	nt	nt	nt
S=C(NCCc1ccc(Cl)cc1)Nc1ccc(Cl)cc1Cl	20	7	25*	i	6	-7	i	i	-0.97	-12
CCCS(=O)(=O)N1CCN(S(=O)(=O)c2ccccc2[N+](=O)[O-])CC1	nt	0	i	nt	nt	nt	nt	nt	nt	nt
COc1cc(F)c(C2=CC(=O)C[C@H](c3ccc(F)cc3)C2)cc1F	-13	3	nt	i	1	12	nt	nt	nt	nt
O=C(c1ccccc1Br)N1CCCC(c2nc(-c3cccs3)no2)C1 (stereo not given)	-1	2	25*	i	8	11	19%*	i	-1	-15
Cc1cc(C(=O)OCC(=O)Nc2cccc(S(=O)(=O)N(C)C)c2)c2ccccc2n1	0	0	i	i	7	-2	i	i	-1.5	-2

Assay outcomes: PubChem BioAssay, several laboratories
